Measured values published in PubChem BioAssay AID588405 (Sanford-Burnham Center for Chemical Genomics, 2011).
Out of some 360,000 compounds screened, about 6,200 (1.7%) were called active.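 How the source made its calls: active means inhibition of at least 50% at 20 µM; inactive means the rest.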 The entries come from a sample that favours actives as a whole.

Assay: Peg3 promoter-driven luciferase inhibitors, primary screen, cell-based, HeLa, luciferase luminescence (AID 588405)
Details: HeLa PEG-Prom luciferase reporter, overnight, at 20 µM, stronger effect = higher value

| Compound | inhibition |
| --- | --- |
| CCCCCCCCCCOC(=O)Cn1c(COc2ccc(C)cc2)[n+](C)c2ccccc21 | 116% (active) |
| CCOc1ccc(Nc2nc(Cl)nc(N3CCN(c4ccc(OC)cc4)CC3)n2)cc1 | 22.4% (inactive) |
| CCNC(=S)Nc1ccc2c(c1)c(=O)n(C)n2Cc1ccc(Cl)cc1 | -3.64% (inactive) |
| COc1ccc2c(c1)c(=Cc1ccc(N(C)C)cc1)c1cc(-c3ccccc3)[n+](C)n12 | 104% (active) |
| Cc1ccc([C@@H]2CC(=O)[C@@H]3CN(S(=O)(=O)c4ccc(C)cc4)[C@H](c4ccccc4F)C[C@@H]3N2S(=O)(=O)c2ccc(Cl)cc2)cc1 | 13.7% (inactive) |
| CN(CC(=O)Nc1ccc(Cl)c(C(F)(F)F)c1)C(=O)CCC(=O)c1ccccc1 | 12.6% (inactive) |
| COC(=O)/C=C\C(=O)Nc1cccc([N+](=O)[O-])c1 | 106% (active) |
| C[C@H](NC(=O)CC[C@H]1O[C@@H](n2ccc(=O)[nH]c2=O)[C@H](O)[C@@H]1O)c1cccc2ccccc12 | 6.63% (inactive) |
| Cc1ccc(COc2ccc(C(=O)NN)cc2)cc1 | -58.5% (inactive) |
| COc1ccc(C(C#N)=C2C=CC(=NO)c3ccccc32)cc1 | -114% (inactive) |
| O=C(OC12CC3CC(CC(C3)C1)C2)c1ccc(NCc2cc(O)ccc2O)cc1 | 82.7% (active) |
| O=C1NC[C@H](Cc2ccc(O)cc2)N(C[C@H]2CCCN2C[C@H](Cc2ccccc2)N2C[C@H](Cc3ccccc3)N(CCc3ccccc3)C(=O)C2=O)C1=O | -4.33% (inactive) |
| CN(C)CCNC(=O)/C(=C/c1cccc([N+](=O)[O-])c1)NC(=O)c1ccccc1 | 7.34% (inactive) |
| CN(C)S(=O)(=O)N1CCN(c2ccc([N+](=O)[O-])cc2)CC1 | 14.5% (inactive) |
| CCCCC(=O)N(C)c1c(CC)nc2c(OCc3ccc(Cl)cc3Cl)cccn12 | 39% (inactive) |
| CC(=O)Nc1ccc(-c2cn3cccnc3n2)cc1 | -72.3% (inactive) |
| CC(=O)Nc1cccc(Nc2ccc(C#N)cc2)c1 | -24.3% (inactive) |
| COc1ccc(NC(=O)c2sc(=O)n(Cc3ccc(S(=O)(=O)N(C)C)cc3)c2C)cc1 | 2.16% (inactive) |
| CCCc1nc2c(c(=O)c3ccccc3n2C)c(=O)n1C1CCCCCC1 | -44.1% (inactive) |
| CC(=O)c1nn(-c2ccccc2)c(=Nc2ccccc2)cc1C | 1.9% (inactive) |
| Cc1cc(NC(=O)CSc2ncc(C(F)(F)F)cc2Cl)no1 | 5.97% (inactive) |

| Compound | inhibition |
| --- | --- |
| COc1cccc(CNCCc2c[nH]c3ccccc23)c1OCc1ccccc1F | 92.7% (active) |
| COc1ccc2sc(-c3ccc(S(C)(=O)=O)cc3)c(C#Cc3cncn3C)c2c1 | 54.5% (active) |
| O=C(NNC(=O)c1ccccc1O)c1ccccc1O | 23.7% (inactive) |
| O=C(CCl)N(Cc1cccc([N+](=O)[O-])c1)c1cccc(Cl)c1 | 109% (active) |
| CC(=O)Nc1cc(-c2ccccc2N(C)C)cn2c(-c3ccc(F)c(Cl)c3)cnc12 | 32% (inactive) |
| CC1(C(=O)NS(=O)(=O)c2cccs2)CCN1C(=O)Cc1ccc(-c2ccccc2)cc1 (centres undefined) | 1.06% (inactive) |
| C/C(=N\NC(=O)Cc1ccccc1[N+](=O)[O-])c1cccnc1 | 17.7% (inactive) |
| O=c1[nH]c2ccc(S(=O)(=O)N3CCCC3)cc2[nH]1 | 3.24% (inactive) |
| O=C(NCc1cccnc1)c1cc(C2CCCCN2C(=O)CCc2ccccc2)on1 (centres undefined) | -5.2% (inactive) |
| O=C(NCc1cccnc1)c1ccc2nc([C@@H]3O[C@H](CO)[C@H](O)[C@H](O)[C@H]3O)[nH]c2c1 | 15.8% (inactive) |
| CC1=C(C(=O)N(C(C)C)C(C)C)CC(CC(=O)NCCCCc2ccccc2)C(=O)N1CCC1=CCCCC1 (centres undefined) | 18.7% (inactive) |
| CC(=O)Nc1cc(-c2cccc(CO)c2)cn2c(-c3cccc(C(F)(F)F)c3)cnc12 | 19.9% (inactive) |
| O=[N+]([O-])c1c(NCCO)cc(Sc2nc3ccccc3s2)c2nonc12 | 102% (active) |
| CCn1cc(CN2CCC(C(=O)Nc3cccc(-c4cccc(Cl)c4)c3)CC2)cn1 | 54.4% (active) |
| COc1ccccc1CCNC(=O)C1CCN(C(=O)/C=C/c2ccccc2)CC1 | -46.9% (inactive) |
| CCOC(=O)/C(=C\c1ccc([N+](=O)[O-])cc1)C(=O)c1cc(C(C)=O)c(Nc2ccccc2)s1 | 106% (active) |
| C=CCn1c(C)cc(C2=NNC(=NCC)SC2)c1C | 106% (active) |
| Cc1cc(=O)oc2c3c(cc(OCC(=O)NCC(O)c4ccccc4)c12)OC(C)(C)CC3 (centres undefined) | 12.4% (inactive) |
| COC(=O)[C@H](CCSC)NC(=O)Nc1ccc(OC)cc1 | 10.2% (inactive) |
| COc1ccccc1-c1nn(Cc2ccccc2)cc1C(=O)N1CCN(c2ncccn2)CC1 | 33.2% (inactive) |
| CCC(=O)N(Cc1ccccc1)c1ccccn1 | 13.9% (inactive) |

| Compound | inhibition |
| --- | --- |
| CCOC(=O)N1CCN(C(=O)c2n[nH]c(=O)c3ccccc23)CC1 | 6.99% (inactive) |
| CCOc1ccc(CCN2C(=S)N([C@@H](CC(C)C)CN3CCC[C@@H]3CN3C(=S)NC[C@@H]3Cc3ccc(O)cc3)C[C@@H]2CC(C)C)cc1 | 14.2% (inactive) |
| Cc1cccc(-c2cnc(C(O)c3ccc4ccccc4c3)[nH]2)c1 (centres undefined) | 5.95% (inactive) |
| CCN(CC)C(=O)CC(c1ccc2c(c1)OCO2)c1c(OC)cc(OC)c2c(-c3ccccc3)cc(=O)oc12 (centres undefined) | 7.97% (inactive) |
| CSc1ccc(CNC(=O)C2(C)CCCN2C)cc1 (centres undefined) | 7.21% (inactive) |
| COc1ccc(Cl)cc1C=CC=Nc1ccc(S(N)(=O)=O)cc1 | 7.02% (inactive) |
| CC(C)(C)CC(C)(C)NCC(O)COCCOc1ccc(Br)cc1 (centres undefined) | 103% (active) |
| O=C1NC(O)CCN1C1CC(O)C(CO)O1 (centres undefined) | 15.2% (inactive) |
| CC1(C(=O)Nc2cccnc2)Cc2c(-c3ccccc3)ccnc2O1 (centres undefined) | 13.4% (inactive) |
| Cc1ccc(-c2nc3ccc(Cl)cn3c2Cc2ccccc2)cc1 | -130% (inactive) |
| CCN(c1ccccc1)S(=O)(=O)c1cccc(C(=O)NCc2ccccc2CN2CCOCC2)c1 | -0.46% (inactive) |
| O=C(NCC1CCCO1)c1cc2c([nH]c3ccccc32)c(-c2ccc(F)cc2)n1 (centres undefined) | 61.3% (active) |
| CCCS(=O)(=O)NC(=O)C1(C)CCCN(C(=O)c2ccnc(Cl)c2)C1 (centres undefined) | -1.18% (inactive) |
| Cc1cc(C)n(CC(O)COc2ccc(C(C)(C)C)cc2)n1 (centres undefined) | -28.6% (inactive) |
| CC(C)Cc1ccc(-c2cc3nc(NCc4cccc(Cl)c4)ccn3n2)cc1 | -178% (inactive) |
| Cc1ccc(CS(=O)Cc2ccc(C(=O)N3CCOCC3)o2)cc1 (centres undefined) | 11.9% (inactive) |
| CN1CCN(CCCNC(=O)c2ccc(/C=C3\Oc4ccccc4N(Cc4ccc(Cl)cc4)C3=O)cc2)CC1 | 109% (active) |
| O=C(CN1C(=O)NC2(CCOc3ccccc32)C1=O)Nc1cccc([N+](=O)[O-])c1 (centres undefined) | 10.4% (inactive) |
| Cc1cccc(NC(=O)CSC(N)=O)c1C | 1.28% (inactive) |
| CCOC(=O)N1CCN(C(=O)Cn2cnc3ccccc3c2=O)CC1 | -3.74% (inactive) |
| Cc1ccc(CNC(=O)c2cccnc2Cl)cc1 | -0.53% (inactive) |

| Compound | inhibition |
| --- | --- |
| Cc1cc(C)n2nc(C(=O)OC(C)C(=O)c3cc(C)c(C)cc3C)nc2n1 (centres undefined) | -10.9% (inactive) |
| NC1=C([N+](=O)[O-])C(c2ccccc2)C2=C(CCCC2=O)O1 (centres undefined) | 9.24% (inactive) |
| FC(F)(F)Oc1ccccc1C(c1nnnn1C1CCCCC1)N1CCN(C/C=C/c2ccccc2)CC1 (centres undefined) | -12.9% (inactive) |
| O=C(Nc1cc(Br)ccc1F)c1nc[nH]c1C(=O)NCc1ccccc1 | 2.41% (inactive) |
| CCCCNC(=O)C(C)N(CCN(C)C)C(=O)CCCN1C(=O)NC(c2ccc(Cl)cc2)C(C(=O)OCc2ccccc2)=C1C (centres undefined) | 92.9% (active) |
| CC(C)CN(C(=O)COC(=O)c1ccc(Cl)c(N)c1)c1c(N)n(Cc2ccccc2)c(=O)[nH]c1=O | -4.65% (inactive) |
| O=C(NC(c1ccc(Cl)cc1)c1cnccn1)C1CCN(Cc2ccc(Cl)cc2)CC1 (centres undefined) | 6.83% (inactive) |
| CN1CCN(c2ccc(NC(=O)c3ccc4c(c3)[nH]c(=O)n4Cc3ccc(F)cc3)cc2)CC1 | 24.3% (inactive) |
| CC(C)Nc1nc(NCCOc2ccccc2Cl)c2sccc2n1 | 34.3% (inactive) |
| CC(C)(O)C#Cc1ccc(CN2CCC(CO)(CCc3ccccc3)CC2)cc1 | 1.12% (inactive) |
| CCCCn1nnnc1C(c1cccc(OC)c1OC)N1CCN(C/C=C/c2ccccc2)CC1 (centres undefined) | -3.54% (inactive) |
| Cc1ccc(N(Cc2cc(=O)[nH]c3ccccc23)C(=O)CCl)cc1 | 106% (active) |
| Nc1nc2c(ncn2[C@@H]2O[C@H](CNCc3ccc(OCCCN4CCOCC4)cc3)[C@@H](O)[C@H]2O)c(=O)[nH]1 | -2.38% (inactive) |
| COc1ccc2c3c1O[C@H]1C[C@@H](O)C=C[C@@]31CCN(C)C2 | -14.7% (inactive) |
| CC(C(=O)NC1CCS(=O)(=O)C1)N1C(=O)/C(=C/c2ccc(Cl)cc2)SC1=S (centres undefined) | -7.3% (inactive) |
| CC(C)[C@@H]1NC(=O)c2cc([N+](=O)[O-])cc(I)c2NCCC[C@@H](C(=O)NC(CC(=O)O)C(N)=O)NC(=O)[C@H](CO)NC1=O (some centres undefined) | 95.8% (active) |
| Cn1c(=O)[nH]c(=O)c2c1nc(N1CCN(C(c3ccccc3)c3ccccc3)CC1)n2CCO | 74.6% (active) |
| O=C(Nc1ccccc1)C1CCN(C(=O)c2ccc(Br)cc2)CC1 | -7.9% (inactive) |
| C=CCC1(C#N)C(=S)NC(C)=C(C(=O)OCC)C1c1ccccc1 (centres undefined) | 3.78% (inactive) |
| c1ccc(Cc2c(-c3ccco3)nc3c4ccccc4ccn23)cc1 | -310% (inactive) |
| Clc1ccc(-c2cc(-c3ccccn3)on2)c(Cl)c1 | -90.8% (inactive) |
